Active and inactive are the calls of the source.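 How the source made its calls: active means compounds whose rat M5 calcium response changes with dose, giving a fitted curve judged by the depositor; inactive means the rest, with no dose-dependent response.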

For this experiment, the target named is Muscarinic acetylcholine receptor M5 (Rattus norvegicus) (UniProt P08911). Description: rat M5 muscarinic receptor PAM counter-screen, SAR follow-up, selectivity assay for M4 PAM optimization project, CHO-K1 cells, calcium fluorescence, ACh EC20 (AID 623946). As to conditions: CHO-K1 rM5, calcium fluorescence, ACh EC20 potentiation; series mostly up to 30 µM. (In general: A counterscreen serves to expose hits that act by an unwanted route or on another target.)
Sequence of Muscarinic acetylcholine receptor M5 (Rattus norvegicus) (P08911 whole entry, looked up): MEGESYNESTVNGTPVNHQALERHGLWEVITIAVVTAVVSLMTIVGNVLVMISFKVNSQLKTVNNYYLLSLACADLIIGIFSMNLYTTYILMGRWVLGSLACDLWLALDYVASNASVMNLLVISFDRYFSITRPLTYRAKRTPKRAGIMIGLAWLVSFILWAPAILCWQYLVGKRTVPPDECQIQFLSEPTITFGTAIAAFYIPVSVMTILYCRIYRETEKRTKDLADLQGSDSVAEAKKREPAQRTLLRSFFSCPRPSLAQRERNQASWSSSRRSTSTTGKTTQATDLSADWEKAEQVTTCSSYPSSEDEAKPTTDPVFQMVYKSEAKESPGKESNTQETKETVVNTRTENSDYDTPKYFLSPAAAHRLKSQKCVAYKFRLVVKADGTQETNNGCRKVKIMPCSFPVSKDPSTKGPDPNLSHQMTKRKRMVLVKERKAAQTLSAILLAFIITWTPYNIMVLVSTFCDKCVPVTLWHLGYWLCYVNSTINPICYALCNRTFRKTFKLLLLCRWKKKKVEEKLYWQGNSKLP
`Cc1nc2sc(C(=O)NCc3ccccc3)c(N)c2c(C)c1Cl`: the outcome was inactive.

Take `Cc1nc2sc(C(=O)NCc3ccncc3)c(N)c2c(C)c1Cl`: the outcome was inactive.

`COc1ccc(C)c2sc(NC(=O)c3ccncc3)nc12`: the result was inactive.

On to `Cc1nc2sc(C(=O)NCc3nccs3)c(N)c2c(C)c1Cl`, for which the outcome was inactive.

In the case of `Cc1nc2sc(C(=O)NCc3ccc4c(c3)OCO4)c(N)c2c(C)c1Cl`, the outcome was inactive.

For the compound `Cc1nc2sc(C(=O)NCc3cccc(F)c3F)c(N)c2c(C)c1Cl`, the outcome was inactive.

For `Cc1nc2sc(C(=O)NCc3cccnc3)c(N)c2c(C)c1Cl`, the outcome was inactive.

Regarding `Cc1nc2sc(C(=O)NC3CC3)c(N)c2c(C)c1Cl`, the outcome was inactive.

Turning to `Cc1nc2sc(C(=O)NCCc3ccncc3)c(N)c2c(C)c1Cl`, the result was inactive.

With `Cc1nc2sc(C(=O)NCc3ccncn3)c(N)c2c(C)c1Cl`, the outcome was inactive.

For the origin of these results see PubChem BioAssay AID623946 (Vanderbilt Specialized Chemistry Center, 2012).
